Assay results taken from PubChem BioAssay (EPA / NIEHS).
Records with an inconclusive call do not appear. Calls of active or inactive are those of the source. The calls were made as follows: active = hit-call score of the fitted dose curve at least 0.9, where 1 is the maximum; inconclusive = response in the unintended direction; inactive = score below 0.9.

Read-out: xenobiotic metabolism (CYP2C9), CYP2C9 (gene 1559)
Test: CLD_CYP2C9_6hr: CellzDirect (CLD) Gene Expression Assay for xenobiotic metabolism (CYP2C9) at 6 hours (AID 2283664)
Method: CLD_6hr is a cell-based, multiplexed-readout assay that uses hepatocyte, a human liver primary cell, with measurements taken at 6 hours after chemical dosing in a 96-well plate.CLD_CYP2C9_6hr is one of 16 assay component(s) measured or calculated from the CLD_6hr assay. It is designed to make measurements of mRNA induction, a form of inducible reporter, as detected with chemiluminescence signals by Quantitative Nuclease Protection Assay (qNPA) technology.Data from the assay component CLD_CYP2C9_6hr was analyzed at the endpoint, CLD_CYP2C9_6hr, in the positive analysis fitting direction relative to DMSO as the negative control and baseline of activity. Using a type of inducible reporter, gain-of-signal activity can be used to understand changes in the reporter gene as they relate to the gene CYP2C9. Furthermore, this assay endpoint can be referred to as a primary readout. To generalize the intended target to other relatable targets, this assay endpoint is annotated to the cyp intended target family, where subfamily is xenobiotic metabolism.
Human hepatocyte cultures were treated daily for two consecutive days with fresh dosing solutions containing appropriate concentrations of the 320 ToxCast chemicals (chemical identities were blinded to CellzDirect and other ToxCast collaborators), vehicle control (0.2% DMSO), and positive control inducers as summarized in Table 1. Due to the large number of treatment groups and chemicals examined, the ToxCast chemicals were divided into two groups (spanning two independent cultures of hepatocytes from separate donor preparations (Hu778: ToxCast plates 1 and 2; Hu776: ToxCast plates 3 and 4). Each preparation of human hepatocyte cultures was treated with respective vehicle control, medium only control, set of six positive controls/reference chemicals for the five hepatic receptor pathways, and a subset of eight of the ToxCast chemicals (indoxacarb, pyrithiobac-sodium, norflurazon, cyhalofop-butyl, methomyl, thiram, acetochlor, and propiconazole). These replicate data, coupled with internal replicates designed within the blinded ToxCast chemical library, provided additional data to evaluate interindividual differences between hepatocyte preparations and their potential impact on chemical profiles.Cell morphology and integrity were evaluated using phase-contrast microscopy as an indicator of hepatocyte cell health (Tyson & Green, 1987). Cultures for each treatment group (i.e., media, vehicle [0.2% DMSO], positive control inducers [multiple concentrations], and the ToxCast chemicals [multiple concentrations]) were observed and cell morphology was assessed relative to vehicle control cultures at each harvest time point (0, 6, 24, or 48 h). […] Images were evaluated at the conclusion of the study to assess changes in cell integrity and account for the effects of chemical exposure on uncharacteristic changes in concentration-dependent gene expression profiles. The results from these determinations of apparent cytotoxicity were annotated (yes/no) alongside the corresponding qNPA data for reference.At the conclusion of each treatment period, hepatocyte cultures (96-well) were washed with 1 volume of HBSS, lysed by addition of 25 ul ArrayPlate lysis buffer (HTG, Tucson, AZ), and 70 ul/well of Denaturation Oil, denatured by incubation at 95C for 10 min, and frozen at approximately -70C until analysis by nuclease protection assay (qNPA) (Roberts et al., 2007). For qNPA analysis, cell lysates were thawed at 50C for approximately 30 min, qNPA probes were added, and samples were incubated at 95C for 10 min to begin the detection process by denaturing the target RNA, dissociating the duplexes and secondary structure hybridization. At the conclusion of the hybridization period, S1 nuclease reagent was added to each sample to digest all nonprotected nucleotides at 50C for 60-90 min. […]

Row | Structure (SMILES) | outcome
1 | CC[C@H](C)[C@H]1O[C@]2(C=C[C@@H]1C)C[C@@H]1C[C@@H](C/C=C(\C)[C@@H](O[C@H]3C[C@H](OC)[C@@H](O[C@H]4C[C@H](OC)[C@@H](NC)[C@H](C)O4)[C@H](C)O3)[C@@H](C)/C=C/C=C3\CO[C@@H]4[C@H](O)C(C)=C[C@@H](C(=O)O1)[C@]34O)O2 | inactive
2 | O=c1ccc(=O)[nH][nH]1 | inactive
3 | CSC1=N[C@@](C)(c2ccccc2)C(=O)N1Nc1ccccc1 | inactive
4 | CCOC(=O)COc1cc(-c2nn(C)c(OC(F)F)c2Cl)c(F)cc1Cl | inactive
5 | CCCCSP(=O)(SCCCC)SCCCC | inactive
6 | Nc1c(Cl)cc([N+](=O)[O-])cc1Cl | inactive
7 | O=[N+]([O-])c1cc(C(F)(F)F)c(Cl)c([N+](=O)[O-])c1Nc1ncc(C(F)(F)F)cc1Cl | inactive
8 | CCC(CC)Nc1c([N+](=O)[O-])cc(C)c(C)c1[N+](=O)[O-] | inactive
9 | CON=C(C(=O)OC)c1ccccc1CON=C(C)c1cccc(C(F)(F)F)c1 | inactive
10 | COc1cc(OC)nc(Sc2cccc(Cl)c2C(=O)O)n1 | inactive
11 | C=C(C)[C@H]1Cc2c(ccc3c2O[C@@H]2COc4cc(OC)c(OC)cc4[C@@H]2C3=O)O1 | inactive
12 | CC(C1CC1)C(O)(Cn1cncn1)c1ccc(Cl)cc1 (stereo not drawn) | inactive
13 | COP(=O)(OC)SCn1c(=O)oc2cc(Cl)cnc21 | inactive
14 | CCOP(=S)(OCC)OC(Cl)C(Cl)(Cl)Cl (stereo not drawn) | inactive
15 | COP(=O)(NC(C)=O)SC (stereo not drawn) | inactive
16 | CC(C)N(C(=O)SCC(Cl)=C(Cl)Cl)C(C)C | inactive
17 | CC(=NC#N)N(C)Cc1ccc(Cl)nc1 | inactive

Row | Structure (SMILES) | outcome
18 | COc1cccc(C(=O)NN(C(=O)c2cc(C)cc(C)c2)C(C)(C)C)c1C | inactive
19 | N#CSCSC#N | inactive
20 | CCc1cccc(CC)c1N(COC)C(=O)CCl | inactive
21 | CCOP(=S)(OCC)Oc1ccc2c(C)c(Cl)c(=O)oc2c1 | inactive
22 | CCOP(=O)(OCC)Oc1cc(C)nc(C(C)C)n1 | inactive
23 | CSc1nnc(C(C)(C)C)c(=O)n1N | inactive
24 | O=C(O)c1cc(Oc2ccc(C(F)(F)F)cc2Cl)ccc1[N+](=O)[O-] | inactive
25 | CC(C)=CC1C(C(=O)OCN2C(=O)C3=C(CCCC3)C2=O)C1(C)C (stereo not drawn) | inactive
26 | CCCCOC(=O)c1ccccc1C(=O)O | inactive
27 | CNC(=O)ON=C(SC)C(=O)N(C)C | inactive
28 | CCCSP(=O)(OCC)SCCC | inactive
29 | CSc1nc(NC(C)C)nc(NC(C)C)n1 | inactive
30 | CN1COCN(Cc2cnc(Cl)s2)C1=N[N+](=O)[O-] | inactive
31 | Cc1ccn2nc(S(=O)(=O)Nc3c(F)cccc3F)nc2n1 | inactive
32 | Nc1nc(N)nc(NC2CC2)n1 | inactive
33 | CCNc1nc(Cl)nc(NC(C)(C)C#N)n1 | inactive
